“And” between values parts separate entries of the source, which are not always exact repeats. Equal entries are not always repeated. Inconclusive results are not listed. Where a structure was tested more than once in an assay, its records may differ in their call. The source made the active and inactive calls. Unless noted, the call rests on the fitted dose curve; in most records, active means well fitted curve in the direction sought with a large enough effect in the repeat runs; inconclusive means weak or mixed curves; inactive means no such curve, though single readings can be large; an effect the other way counts as inactive or inconclusive.
How the values were obtained:
[1] = qHTS assay to identify small molecule agonists of the RXR signaling pathway - cell viability counter screen (AID 1159529); further: nearly all actives have a fitted effect of over 50% in size; further: potency means the concentration at half of the fitted maximal effect
Summary of the method: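 Steps: seed RXR-alpha-UAS-bla HEK 293T cells in assay medium containing 2% charcoal-stripped FBS; incubate 5 hr; add compounds in DMSO; incubate 16 hr at 37 C; after the bla read, add CellTiter-Glo and read luminescence at 30 min.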

[2] = qHTS assay to identify small molecule antagonists of the retinoid acid receptor (RAR) signaling pathway - cell viability counter screen (AID 1159551); further: nearly all actives have a fitted effect of over 35% in size
Summary of the method: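 Cytotoxicity counter screen: ATP content quantified by CellTiter-Glo luminescence in C3RL4 cells treated 6 hr at 37 C with compound and retinol (1 uM final). Cells plated at 1,000/well and cultured overnight before dosing.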

[3] = qHTS assay to identify small molecule antagonists of the retinoic acid receptor (RAR) signaling pathway (AID 1159552; further: nearly all actives have a fitted effect of over 50% in size; further: potency means the concentration at half of the fitted maximal effect)
Summary of the method: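 Retinol at 1 uM final stimulated RARE-luciferase expression in C3RL4 cells exposed to test compounds for 6 hr at 37 C. Reduced luminescence, read 30 min after detection reagent, indicated pathway antagonism.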

[4] = qHTS assay to identify small molecule agonists of the retinoic acid receptor (RAR) signaling pathway (AID 1159553); conditions: C3RL4 RARE luciferase reporter, agonist, 6 h; activation: at 73.3 µM (top of the series) unless noted; further: potency means the concentration at half of the fitted maximal effect
Summary of the method: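 Luminescence was measured 30 min after luciferase reagent addition at room temperature. Before that, C3RL4 reporter cells (1,000 per well, plated overnight) were treated with compound for 6 hr at 37 C and 5% CO2.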

[5] = qHTS assay to identify small molecule antagonists of the estrogen related receptor (ERR) signaling pathway from Tox21 library - cell viability counter screen (AID 1224834); further: nearly all actives have a fitted effect of over 30% in size; further: potency means the concentration at half of the fitted maximal effect
Summary of the method: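 CellTiter-Fluor fluorescence, read after 30 min at 37 C, measures viability of ERR cells. Cells plated at 2,000/well and incubated 6 h before pin-tool compound addition, then exposed 17.5 hours at 37 C.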

[6] = biological target: Luciferin 4-monooxygenase (Photinus pyralis) (UniProt P08659); experiment: qHTS assay to identify small molecule inhibitors of firefly luciferase (AID 1224835); further: nearly all actives have a fitted effect of over 25% in size; further: potency means the concentration at half of the fitted maximal effect
Sequence of Luciferin 4-monooxygenase (Photinus pyralis) (P08659 whole entry, looked up): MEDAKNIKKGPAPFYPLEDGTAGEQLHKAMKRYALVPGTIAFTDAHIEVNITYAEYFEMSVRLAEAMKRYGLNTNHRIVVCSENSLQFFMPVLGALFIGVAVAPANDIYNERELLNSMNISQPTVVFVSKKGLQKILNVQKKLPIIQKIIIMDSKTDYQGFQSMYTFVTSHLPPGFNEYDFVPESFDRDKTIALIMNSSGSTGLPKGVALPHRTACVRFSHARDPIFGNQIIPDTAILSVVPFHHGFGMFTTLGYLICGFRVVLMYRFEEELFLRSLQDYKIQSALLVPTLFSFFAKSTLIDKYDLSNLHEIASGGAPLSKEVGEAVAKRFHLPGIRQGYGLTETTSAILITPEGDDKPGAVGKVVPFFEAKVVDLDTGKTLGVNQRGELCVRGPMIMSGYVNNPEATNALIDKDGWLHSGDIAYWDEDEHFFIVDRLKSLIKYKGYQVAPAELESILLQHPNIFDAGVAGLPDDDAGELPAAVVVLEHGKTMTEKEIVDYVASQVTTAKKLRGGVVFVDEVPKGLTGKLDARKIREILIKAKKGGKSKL
Summary of the method: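 Inhibition of purified Photinus luciferase is measured by luminescence. Substrate levels (D-luciferin, ATP) sit at their KM values. Each compound is tested in a concentration series.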

[7] = qHTS assay to identify small molecule agonists of the constitutive androstane receptor (CAR) signaling pathway - cell viability counter screen (AID 1224836); further: nearly all actives have a fitted effect of over 45% in size; further: potency means the concentration at half of the fitted maximal effect
Summary of the method: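 Cells were seeded and incubated 4 hrs. Compounds were added across 15 concentrations together with PK11195 at 0.75 uM final. Plates were incubated 23 hrs at 37 C. CellTiter-Fluor was added and fluorescence measured.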

[8] = qHTS assay to identify small molecule antagonists of the constitutive androstane receptor (CAR) signaling pathway - cell viability counter screen (AID 1224837); further: nearly all actives have a fitted effect of over 45% in size; further: potency means the concentration at half of the fitted maximal effect
Summary of the method: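 Cytotoxicity counter-screen: CellTiter-Fluor fluorescence after 23 h compound exposure (15-point qHTS) in double-stable HepG2-CYP2B6-hCAR cells, with 50 nM CITCO added.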

[9] = qHTS assay to identify small molecule antagonists of the estrogen related receptor signaling pathway with the pleiotropic PPARgamma coactivator (PGC) from Tox21 10K library - cell viability counter screen (AID 1224840; active means well fitted cell-killing curve with a large enough effect in the repeat runs, not every such curve was filed as active; further: nearly all actives have a fitted effect of over 40% in size; further: potency means the concentration at half of the fitted maximal effect)
Summary of the method: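 Counter-screen for cytotoxicity: after 17.5 h compound exposure at 37 C, CellTiter-Fluor reagent added to PGC/ERR cells for 30 min and fluorescence read. Cells were seeded at 2,000 per well 6 h before dosing.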

[10] = biological target: Thyrotropin receptor (Homo sapiens) (UniProt P16473); experiment: qHTS assay to identify small molecule agonists of the thyroid stimulating hormone receptor (TSHR) signaling pathway (AID 1224843; calls by dose curve; further: nearly all actives have a fitted effect of over 45% in size; further: potency means the concentration at half of the fitted maximal effect)
Sequence of Thyrotropin receptor (Homo sapiens) (P16473 whole entry, looked up): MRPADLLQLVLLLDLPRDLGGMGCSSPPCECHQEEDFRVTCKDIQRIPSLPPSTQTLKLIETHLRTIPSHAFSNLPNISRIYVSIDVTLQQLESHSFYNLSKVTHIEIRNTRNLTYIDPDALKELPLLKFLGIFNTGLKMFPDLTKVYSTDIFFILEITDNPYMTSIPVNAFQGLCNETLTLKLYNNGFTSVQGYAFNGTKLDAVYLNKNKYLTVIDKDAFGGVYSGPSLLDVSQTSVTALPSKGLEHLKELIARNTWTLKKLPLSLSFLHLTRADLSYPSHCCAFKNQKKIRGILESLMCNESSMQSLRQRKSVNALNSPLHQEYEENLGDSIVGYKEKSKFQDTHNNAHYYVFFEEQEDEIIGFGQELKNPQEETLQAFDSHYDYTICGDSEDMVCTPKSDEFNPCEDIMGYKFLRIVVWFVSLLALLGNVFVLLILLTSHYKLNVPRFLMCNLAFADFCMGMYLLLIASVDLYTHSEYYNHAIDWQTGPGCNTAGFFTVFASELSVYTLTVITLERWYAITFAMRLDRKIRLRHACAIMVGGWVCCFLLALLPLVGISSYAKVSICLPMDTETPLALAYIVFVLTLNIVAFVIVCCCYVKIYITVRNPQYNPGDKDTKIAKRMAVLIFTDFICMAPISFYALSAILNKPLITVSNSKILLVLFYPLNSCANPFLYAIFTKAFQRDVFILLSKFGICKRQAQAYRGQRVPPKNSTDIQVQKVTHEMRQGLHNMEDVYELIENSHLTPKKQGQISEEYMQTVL
Summary of the method: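 A cell-based cAMP HTRF format was run in TSHR-transfected HEK293 cells, 800 per well. Treatment: 30 min, room temperature. Detection: 1 h with labelled cAMP and anti-cAMP cryptate. Concentration-response over 15 points, three replicates.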

[11] = biological target: Nuclear receptor subfamily 1 group I member 3 (Homo sapiens) (UniProt Q14994); experiment: qHTS assay to identify small molecule agonists of the constitutive androstane receptor (CAR) signaling pathway (AID 1224839); further: nearly all actives have a fitted effect of over 15% in size; further: potency means the concentration at half of the fitted maximal effect;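 on activation: HepG2 cells stably carrying human CAR and a CYP2B6 luciferase reporter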
Sequence of Nuclear receptor subfamily 1 group I member 3 (Homo sapiens) (Q14994 whole entry, looked up): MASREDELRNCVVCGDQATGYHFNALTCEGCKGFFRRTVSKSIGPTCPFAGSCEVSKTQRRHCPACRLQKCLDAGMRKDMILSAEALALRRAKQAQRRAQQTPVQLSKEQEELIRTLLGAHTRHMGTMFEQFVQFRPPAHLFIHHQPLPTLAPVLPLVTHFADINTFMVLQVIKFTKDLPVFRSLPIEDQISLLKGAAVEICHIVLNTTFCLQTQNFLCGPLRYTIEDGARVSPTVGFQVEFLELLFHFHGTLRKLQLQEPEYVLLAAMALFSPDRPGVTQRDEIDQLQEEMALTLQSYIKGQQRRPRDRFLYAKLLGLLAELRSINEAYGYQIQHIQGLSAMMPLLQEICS
Summary of the method: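 Cells were plated and incubated 4 hrs, then dosed with compounds at 15 concentrations. PK11195 was added to 0.75 uM final. After 24 hrs at 37 C, luciferase luminescence was measured.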

[12] = biological target: Nuclear receptor subfamily 1 group I member 3 (Homo sapiens) (UniProt Q14994); experiment: qHTS assay to identify small molecule antagonists of the constitutive androstane receptor (CAR) signaling pathway (AID 1224838);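 further: HepG2 cells stably expressing hCAR with CYP2B6 luciferase reporter stimulated by CITCO; nearly all actives have a fitted effect of over 40% in size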
Summary of the method: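 Antagonism measured as luciferase signal (ONE-Glo, 30 min, room temperature) in CAR-stimulated cells: HepG2-CYP2B6-hCAR double-stable line exposed 24 hr at 37 C to compound in a 15-point series plus 50 nM CITCO.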

[13] = qHTS assay to identify small molecule antagonists of the estrogen related receptor signaling pathway with the pleiotropic PPARgamma coactivator (PGC) from Tox21 10K library (AID 1224841; call rule not given here; further: actives are mostly falling curves and most rising ones were filed inactive; nearly all actives have a fitted effect of over 50% in size; further: potency means the concentration at half of the fitted maximal effect)
Summary of the method: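 Luminescence (One-Glo, 30 min at room temperature) after 18 h compound treatment at 37 C of PGC/ERR reporter cells plated at 2,000 cells/well and settled 6 h beforehand.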

[14] = qHTS assay to identify small molecule agonists of the estrogen related receptor signaling pathway with the pleiotropic PPARgamma coactivator (PGC) from Tox21 10K library (AID 1224842); further: nearly all actives have a fitted effect of over 15% in size; further: potency means the concentration at half of the fitted maximal effect
Summary of the method: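 Luminescence from One-Glo (30 min, room temperature) measured after PGC/ERR cells had 18 h at 37 C with pinned compound (23 nL in DMSO). Cells had been seeded at 2,000 per well and pre-incubated 6 h.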

[15] = qHTS assay to identify small molecule antagonists of the estrogen related receptor (ERR) signaling pathway - cell viability counter screen (AID 1224818);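 further: viability measured after 17.5 h of compound exposure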
Summary of the method: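 Cytotoxicity counter screen: fluorescence from CellTiter-Fluor, added after 17.5 h compound exposure at 37 C and read 30 min later. ERR cell line seeded at 2,000 cells/well, preincubated 6 h before dosing.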

[16] = qHTS assay to identify small molecule antagonists of the estrogen related receptor (ERR) signaling pathway (AID 1224819;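 further: luminescence from an ERR-driven luciferase reporter measured with One-Glo reagent; nearly all actives have a fitted effect of over 50% in size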)
Summary of the method: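 LOPAC library screened for antagonism as reduced One-Glo luminescence in ERR reporter cells (2,000/well). Compounds were added after 6 h pre-incubation and left 18 h at 37C; reading followed a 30 min room-temperature reagent step.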

[17] = qHTS assay to identify small molecule agonists of the estrogen related receptor (ERR) signaling pathway (AID 1224820)
Summary of the method: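 Luminescence readout (One-Glo, 30 min RT) from NTP-supplied ERR cell line exposed to compounds for 18 h at 37 C. Cells seeded 2,000 per well and pre-incubated 6 h before pin-tool compound transfer.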

[18] = test system: estrogen-related receptor alpha (ERRalpha) with PGC-1alpha coactivator, human; experiment: qHTS assay to identify small molecule antagonists of the estrogen related receptor signaling pathway with the pleiotropic PPARgamma coactivator (PGC) (AID 1224821; calls by dose curve)
Summary of the method: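 PGC/ERR reporter cells; 6 h pre-incubation 37 C/5% CO2; pin-tool compound in DMSO, 18 h 37 C; One-Glo added, 30 min RT; luminescence read. qHTS antagonist mode.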

[19] = qHTS assay to identify small molecule antagonists of the estrogen related receptor signaling pathway with the pleiotropic PPARgamma coactivator (PGC) cell viability counter screen (AID 1224822)
Summary of the method: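 Viability counter-screen read by fluorescence intensity after 30 min with CellTiter-Fluor at 37 C; PGC/ERR reporter cells were exposed to compounds for 17.5 h at 37 C following a 6 h preincubation.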

[20] = qHTS assay to identify small molecule agonists of the estrogen related receptor signaling pathway with the pleiotropic PPARgamma coactivator (PGC) (AID 1224823)
Summary of the method: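 Luminescence readout (One-Glo, 30 min RT) from PGC/ERR cell line treated 18 h at 37 C with pin-tool-delivered DMSO compound solutions; cells plated 6 h before dosing. Quantitative HTS format.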

Measured: Potency

ClC(Cl)=C(Cl)C(Cl)=C(Cl)Cl
inactive: [1] | [2] | [3] | [4] | [5] | [6] | [7] | [8] | [9] | [10]

O=NN(c1ccccc1)c1ccccc1
inactive: [1] | [2] | [3] | [4] | [5] | [6] | [7] | [8] | [9] | [10]

CC(C)(c1ccccc1)c1ccc(O)cc1
inactive: [2] | [4] | [6] | [7] | [8] | [9]
active: [1] 43.3 µM and 54.9 µM | [3] 61.1 µM | [11] 27.1 µM and 13.7 µM | [10] 60.6 µM and 54.5 µM

Cc1cccc(N=Nc2ccc(N(C)C)cc2)c1
inactive: [1] | [2] | [3] | [12] | [13]
active: [4] 69.8 nM and 34.4 µM | [5] 27.3 µM | [6] 456 nM and 894 nM | [7] 78.3 µM | [11] 2.78 µM and 3.06 µM | [14] 1.56 µM and 2.73 µM

Clc1ccc(C(Cl)(Cl)Cl)cc1
not listed: [11] | [12] | [15] | [16] | [17] | [18] | [19] | [20]
inactive: all other assays above

CCOS(=O)(=O)OCC
54.5 µM (active) and inactive: [5]
inactive: [1] | [2] | [6] | [7] | [8] | [12] | [11] | [9] | [10]

CCCCOCCOC(C)=O
inactive: [1] | [2] | [5] | [6] | [7] | [8] | [11] | [9] | [13] | [14] | [10]

O=S(=O)(O)C(F)(F)C(F)(F)C(F)(F)C(F)(F)C(F)(F)C(F)(F)C(F)(F)C(F)(F)F
inactive and 5.45 µM (active): [13]
inactive and 19.5 µM (active): [1]
active: [6] 75.8 µM and 71 µM
not listed: [3] | [4] | [11] | [12]
inactive: all other assays above

CNC(=S)S
inactive: [1] | [2] | [5] | [6] | [7] | [8] | [12] | [11] | [9] | [10]

CCOP(=S)(OCC)SCSC(C)(C)C
inactive: [1] | [2] | [5] | [6] | [7] | [8] | [12] | [11] | [9] | [10]

CC(C)=CC1C(C(=O)OCN2C(=O)C3=C(CCCC3)C2=O)C1(C)C (centres undefined)
inactive: [2] | [5] | [6] | [7] | [8] | [9] | [14]

Cl
inactive: [1] | [2] | [5] | [7] | [8] | [9]

[Cl-].[Cl-].[Cl-].[Fe+3]
inactive: [1] | [2] | [5] | [7] | [8] | [9]

CC(C)Nc1ccc(Nc2ccccc2)cc1
inactive and 19.3 µM (active): [14]
active: [1] 19.4 µM and 21.9 µM | [5] 27.2 µM and 61.1 µM | [6] 31.6 µM and 35.6 µM | [8] 54.3 µM | [11] 13.6 µM and 27.3 µM | [9] 43.1 µM
54.3 µM (active) and inactive: [13]

CN(C)c1nc(=O)n(C2CCCCC2)c(=O)n1C
inactive: [1] | [2] | [5] | [6] | [7] | [8] | [12] | [11] | [9] | [10]

CCNCC
inactive: [1] | [2] | [5] | [6] | [7] | [8] | [9] | [13] | [14] | [10]

O=[N+]([O-])c1ccc(Cl)c([N+](=O)[O-])c1
active: [1] 24.9 µM and 24.5 µM | [3] 13.9 µM and 12.2 µM | [5] 24.7 µM and 38.6 µM | [7] 19.6 µM and 24.3 µM | [8] 22 µM and 17.2 µM | [9] 49.3 µM and 27.3 µM
inactive: [6] | [11] | [14]

Cc1cc(Cl)ccc1N=CN(C)C
inactive: [1] | [2] | [5] | [6] | [7] | [8] | [9] | [13] | [14] | [10]

c1ccc(C2CO2)cc1 (centres undefined)
inactive: [1] | [2] | [5] | [6] | [7] | [8] | [9] | [10]

CCC1(c2ccc(N)cc2)CCC(=O)NC1=O (centres undefined)
not listed: [3] | [4] | [10] | [11] | [12]
inactive: all other assays above
